Data: PubChem BioAssay

Columns and labels:
[1] = tested on: Human papillomavirus type 1a protein E7 (residues 44-93); experiment: small molecules binding HPV E7 44-93 – biochemical, small-molecule microarray, residues 44-93, 635 nm fluorescence, primary screen (AID 1108); conditions: fluorescence 635 nm, higher = more signal;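 note: E7 fragment applied at 1 µg/mL in TBST for 1 h at 4 C; score combines spot fluorescence with its signal to noise ratio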
[2] = hepatitis C replication reporter changes, two-sided – Huh7 cells, luciferase reporter, HCV replication inhibitor project, primary screen (AID 1109); conditions: Huh7 HCV replicon luciferase reporter, 48 h; higher = more signal;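 note: huh7 hepatoma cells harbouring a luciferase neomycin HCV replicon reporter; luciferase luminescence as measure of HCV replicon replication; test concentration not given here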
[3] = target: Left-right determination factor 2 (Homo sapiens) (UniProt O00292); experiment: small molecules binding LEFTY2 protein – biochemical, small-molecule microarray, 635 nm fluorescence scan, primary screen (AID 1110); conditions: higher = more signal
Chain of Left-right determination factor 2 (Homo sapiens) (O00292 whole entry, looked up): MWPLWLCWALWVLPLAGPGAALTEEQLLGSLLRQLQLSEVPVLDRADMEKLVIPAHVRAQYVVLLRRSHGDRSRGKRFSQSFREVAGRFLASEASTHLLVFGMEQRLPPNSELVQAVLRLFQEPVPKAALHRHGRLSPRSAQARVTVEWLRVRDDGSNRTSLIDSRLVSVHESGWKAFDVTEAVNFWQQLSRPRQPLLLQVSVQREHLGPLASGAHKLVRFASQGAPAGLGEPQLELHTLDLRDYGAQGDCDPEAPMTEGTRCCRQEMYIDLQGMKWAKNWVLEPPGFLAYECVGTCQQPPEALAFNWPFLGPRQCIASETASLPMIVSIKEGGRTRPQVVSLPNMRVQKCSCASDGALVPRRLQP

[4] = target: Calmodulin-1 (Homo sapiens) (UniProt P0DP23); experiment: small molecules binding calmodulin-1 with EGTA – biochemical, small-molecule microarray, Cy5-labelled CALM1, profiling panel (AID 1111); conditions: Cy5-CALM1 binding fluorescence, higher = more signal;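 note: labelled calmodulin applied in Tris saline Tween buffer holding calcium plus EGTA and DTT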
[5] = target: Calmodulin-1 (Homo sapiens) (UniProt P0DP23); experiment: small molecules binding Ca-loaded calmodulin-1 – biochemical, small-molecule microarray, Cy5-labelled CALM1, plus calcium, artefact control for SMM control-protein annotation, profiling panel (AID 1112); conditions: Cy5-CALM1 binding fluorescence, higher = more signal;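 note: score merges spot fluorescence with signal to noise from triplicate slides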
[6] = probe aWnt5a binding to arrayed compounds – biochemical, biotinylated probe, 635/667 nm fluorescence, primary screen (AID 1113); conditions: small-molecule microarray, higher = more signal;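 note: score merges 667 nm fluorescence intensity with signal-to-noise per printed feature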
[7] = probe aShh binding to arrayed compounds – biochemical, biotinylated probe, 635/667 nm fluorescence, primary screen (AID 1114); conditions: small-molecule microarray, higher = more signal;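 note: probe is biotin-labelled aShh protein from a stem cell growth factor screen; measures binding of labelled protein to compounds printed on the slide; score merges feature fluorescence at 667 nm with signal-to-noise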
[8] = probe aNog binding to arrayed compounds – biochemical, biotinylated probe, 635/667 nm fluorescence, primary screen (AID 1115); conditions: small-molecule microarray, higher = more signal;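 note: probe is biotinylated aNog protein used at 0.15 µg/mL for 1 h at 4 C; z-score combines 667 nm fluorescence of each spot with its signal to noise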
[9] = target: Torsin-1A-interacting protein 1 (Homo sapiens) (UniProt Q5JTV8); experiment: compound microarray binding of lysate hLAP1 – cell lysate, small-molecule microarray, COS7 lysate, 635/667 nm fluorescence, primary screen (AID 1116); conditions: 635 nm fluorescence, higher = more signal
Chain of Torsin-1A-interacting protein 1 (Homo sapiens) (Q5JTV8 whole entry, looked up): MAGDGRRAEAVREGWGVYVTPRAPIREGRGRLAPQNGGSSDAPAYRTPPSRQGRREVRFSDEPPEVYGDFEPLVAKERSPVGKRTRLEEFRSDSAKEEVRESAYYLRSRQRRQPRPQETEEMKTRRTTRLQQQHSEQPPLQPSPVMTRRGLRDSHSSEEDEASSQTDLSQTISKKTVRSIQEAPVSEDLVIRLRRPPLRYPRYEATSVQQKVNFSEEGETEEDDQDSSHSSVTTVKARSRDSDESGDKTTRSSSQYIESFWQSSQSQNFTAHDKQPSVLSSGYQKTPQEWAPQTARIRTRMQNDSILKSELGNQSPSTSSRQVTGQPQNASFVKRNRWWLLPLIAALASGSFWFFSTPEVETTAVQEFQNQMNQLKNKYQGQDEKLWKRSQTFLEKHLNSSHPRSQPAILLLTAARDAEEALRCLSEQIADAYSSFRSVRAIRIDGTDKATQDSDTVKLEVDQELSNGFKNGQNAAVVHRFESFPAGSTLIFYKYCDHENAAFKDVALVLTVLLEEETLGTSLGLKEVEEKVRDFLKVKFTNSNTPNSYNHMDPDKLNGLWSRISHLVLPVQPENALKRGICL

[10] = target: Alpha-bungarotoxin (Bungarus multicinctus) (UniProt P60615); experiment: compounds binding labelled alpha-BTX control protein – biochemical, small-molecule microarray, Alexa647 label, 635/667 nm fluorescence, artefact control for SMM control protein annotation, profiling panel (AID 1117); conditions: alpha-BTX-A647 binding fluorescence, higher = more signal
Chain of Alpha-bungarotoxin (Bungarus multicinctus) (P60615 whole entry, looked up): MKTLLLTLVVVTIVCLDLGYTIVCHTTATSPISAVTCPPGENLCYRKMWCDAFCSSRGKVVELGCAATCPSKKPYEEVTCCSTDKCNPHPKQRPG

CC[C@@H]1C=C(C(=O)O)[C@H](c2ccc(OC)cc2)N1S(=O)(=O)c1ccc(C)cc1
composite z-score [1]: -0.875 | z-score [2]: -0.619 | composite z-score [3]: -0.495 | composite z-score [4]: 0.15 | composite z-score [5]: 0.0583 | composite z-score [6]: -0.154 | composite z-score [7]: -0.221 | composite z-score [8]: -0.209 | composite z-score [9]: 0.076 | composite z-score [10]: 0.0708

CC(C)NC(=O)[C@@H]1c2ccccc2C(=O)N(Cc2ccccc2C(F)(F)F)[C@H]1c1ccc(CO)cc1
composite z-score [1]: 0.464 | z-score [2]: -0.692 | composite z-score [3]: -1.27 | composite z-score [4]: -0.588 | composite z-score [5]: -0.721 | composite z-score [6]: 0.4 | composite z-score [7]: 0.0649 | composite z-score [8]: -1.04 | composite z-score [9]: 0.0048 | composite z-score [10]: -0.198

C=CCC(OC(C)=O)[C@@H]1[C@@H](N(Cc2cccc3ccccc23)C(=O)Cc2ccc(OC)cc2)c2cc(OCCCO)ccc2N1C(=O)c1ccc2ccccc2c1 (stereo not given in full)
composite z-score [1]: 0.233 | z-score [2]: -0.922 | composite z-score [3]: 0.139 | composite z-score [4]: 0.468 | composite z-score [5]: -0.385 | composite z-score [6]: -0.0398 | composite z-score [7]: 0.138 | composite z-score [8]: -0.23 | composite z-score [9]: 0.119 | composite z-score [10]: 0.337

CC(C)NC(=O)[C@@]1(C)c2ccccc2C(=O)N(Cc2ccccc2)[C@H]1c1ccc(CO)cc1
composite z-score [1]: 0.864 | z-score [2]: -0.957 | composite z-score [3]: -1.47 | composite z-score [4]: -0.155 | composite z-score [5]: -0.672 | composite z-score [6]: -0.0819 | composite z-score [7]: -0.209 | composite z-score [8]: -0.45 | composite z-score [9]: -0.922 | composite z-score [10]: 0.386

O=C1O[C@@H](c2ccccc2)[C@@H](c2ccccc2)N2[C@@H](c3ccc(OCCO)cc3)[C@]3(C(=O)Nc4ccc(C#CC5(O)CCCCCC5)cc43)[C@@H](C(=O)Nc3nc4ccccc4s3)[C@H]12
composite z-score [1]: 1.44 | z-score [2]: -2.29 | composite z-score [3]: 0.755 | composite z-score [4]: 1.6 | composite z-score [5]: 0.646 | composite z-score [6]: 0.0775 | composite z-score [7]: 0.156 | composite z-score [8]: 0.516 | composite z-score [9]: 1.34 | composite z-score [10]: 1.41

C=CCNC(=O)[C@H]1[C@@H]2C(=O)O[C@@H](c3ccccc3)[C@@H](c3ccccc3)N2[C@@H](c2ccc(OCCO)cc2)[C@]12C(=O)Nc1ccc(C#CC3(O)CCCCCC3)cc12
composite z-score [1]: 1.24 | z-score [2]: -2.33 | composite z-score [3]: 0.954 | composite z-score [4]: 1.29 | composite z-score [5]: 0.229 | composite z-score [6]: -0.0607 | composite z-score [7]: -0.0146 | composite z-score [8]: 0.74 | composite z-score [9]: 1.47 | composite z-score [10]: 1.74

[N-]=[N+]=NCc1ccccc1[C@@H]1OC(c2ccc(OCCCO)cc2)=N[C@]1(Cc1ccccc1N=[N+]=[N-])C(=O)O
composite z-score [1]: 0.98 | z-score [2]: -0.909 | composite z-score [3]: -0.0061 | composite z-score [4]: 1.4 | composite z-score [5]: 0.774 | composite z-score [6]: 0.496 | composite z-score [7]: 0.541 | composite z-score [8]: 1.7 | composite z-score [9]: 0.697 | composite z-score [10]: 1.55

COCCCNC(=O)[C@@]1(Sc2ccc(C)cc2)CC(=O)N(Cc2ccccc2C(F)(F)F)[C@@H]1c1ccc(CO)cc1I
composite z-score [1]: -0.779 | z-score [2]: -0.817 | composite z-score [3]: -1.47 | composite z-score [4]: -0.376 | composite z-score [5]: 1.04 | composite z-score [6]: -0.139 | composite z-score [7]: -0.0769 | composite z-score [8]: 0.595 | composite z-score [9]: -0.181 | composite z-score [10]: -1.2

COCCCN1C(=O)[C@@]2(c3ccc([N+](=O)[O-])cc3)CC(=O)N(CC34CC5CC(CC(C5)C3)C4)[C@@H]2c2ccc(CO)cc21
composite z-score [1]: 0.372 | z-score [2]: -0.445 | composite z-score [3]: -0.407 | composite z-score [4]: -0.226 | composite z-score [5]: -0.406 | composite z-score [6]: -0.096 | composite z-score [7]: -0.291 | composite z-score [8]: -0.461 | composite z-score [9]: -0.507 | composite z-score [10]: 0.241

COC(=O)[C@@]1(Cc2ccccc2)[C@H]2c3cc(C(=O)N(C)C)n(CCSC(=N)N)c3C[C@H]2CN1C(=O)c1ccccc1
composite z-score [1]: -0.98 | z-score [2]: -0.588 | composite z-score [3]: -0.76 | composite z-score [4]: 0.96 | composite z-score [5]: 0.0575 | composite z-score [6]: -0.0006 | composite z-score [7]: -0.138 | composite z-score [8]: 1.39 | composite z-score [9]: 3.21 | composite z-score [10]: -0.351

C#CCN1[C@@H](Cc2ccccc2)C(=O)O[C@H](Cc2ccccc2)[C@@H]1/C=C/C1CC1
composite z-score [1]: 0.805 | z-score [2]: -2.28 | composite z-score [3]: 0.137 | composite z-score [4]: -0.63 | composite z-score [5]: -0.717 | composite z-score [6]: -0.118 | composite z-score [7]: -0.0337 | composite z-score [8]: -0.196 | composite z-score [9]: 0.436 | composite z-score [10]: 0.456

COCCOC(=O)N1C(=O)[C@@]2(c3cc(C#CCCO)ccc31)[C@H](C(N)=O)[C@H]1C(=O)O[C@H](c3ccccc3)[C@H](c3ccccc3)N1[C@@H]2c1ccccc1OCCO
composite z-score [1]: 0.99 | z-score [2]: -2.12 | composite z-score [3]: 0.432 | composite z-score [4]: 1.03 | composite z-score [5]: 0.114 | composite z-score [6]: -0.0445 | composite z-score [7]: -0.0165 | composite z-score [8]: 0.135 | composite z-score [9]: 1.08 | composite z-score [10]: 2.08

C=CCNC(=O)[C@H]1[C@@H]2C(=O)O[C@@H](c3ccccc3)[C@@H](c3ccccc3)N2[C@@H](c2ccccc2OCCO)[C@]12C(=O)N(C(=O)OCCOC)c1ccc(C#Cc3ccc(OC)cc3)cc12
composite z-score [1]: 1.39 | z-score [2]: -2.79 | composite z-score [3]: 0.342 | composite z-score [4]: 1.39 | composite z-score [5]: 0.37 | composite z-score [6]: -0.152 | composite z-score [7]: -0.0011 | composite z-score [8]: 0.254 | composite z-score [9]: 0.143 | composite z-score [10]: 1.3

[N-]=[N+]=Nc1ccccc1C[C@]1(C(=O)N2CCOCC2)N=C(c2ccc(OCCCO)cc2)O[C@H]1c1ccccc1N=[N+]=[N-]
composite z-score [1]: 1.29 | z-score [2]: -2.23 | composite z-score [3]: 1.22 | composite z-score [4]: 1.5 | composite z-score [5]: -0.388 | composite z-score [6]: 0.145 | composite z-score [7]: 0.275 | composite z-score [8]: -0.626 | composite z-score [9]: 1.9 | composite z-score [10]: 1.84

CC(C)C(O)C1C=CC2C(=O)NC(=O)C2N1Nc1ccccn1 (stereo not given)
composite z-score [1]: 0.927 | z-score [2]: -0.43 | composite z-score [3]: 0.108 | composite z-score [4]: 0.0802 | composite z-score [5]: -0.187 | composite z-score [6]: 0.009 | composite z-score [7]: -0.0793 | composite z-score [8]: 0.116 | composite z-score [9]: 0.325 | composite z-score [10]: 0.631

COC(=O)[C@@]1(Cc2ccccc2)[C@H]2c3cc(C(=O)N(C)C)n(CCO)c3C[C@H]2CN1C(=O)c1ccccc1
composite z-score [1]: 0.56 | z-score [2]: -0.766 | composite z-score [3]: 0.145 | composite z-score [4]: 2.07 | composite z-score [5]: 1.27 | composite z-score [6]: 0.0511 | composite z-score [7]: 0.0005 | composite z-score [8]: 0.623 | composite z-score [9]: 0.952 | composite z-score [10]: 0.723

NC(=O)NCC#Cc1ccc2c(c1)[C@]1(C(=O)N2)[C@H](c2ccc(OCCO)cc2)N2[C@H](c3ccccc3)[C@H](c3ccccc3)OC(=O)[C@H]2[C@@H]1C(=O)NC[C@H](O)c1ccccc1
composite z-score [1]: 1.01 | z-score [2]: -1.27 | composite z-score [3]: -0.375 | composite z-score [4]: 0.0317 | composite z-score [5]: -0.194 | composite z-score [6]: -0.0572 | composite z-score [7]: -0.367 | composite z-score [8]: -0.559 | composite z-score [9]: 0.727 | composite z-score [10]: 0.502
